High-throughput results from PubChem.
Only some compounds are listed: those with a hit (about 2.6% of all), similar ones and a draw of the others.
HSP90 refold inh: HSP90 refolding inhibition in rabbit reticulocyte lysate; AID 1789; luciferase refolding luminescence, 3 h; inhibition, % at 5.6 µM; hit rate 0.91% among 290,000;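 active means inhibition above the screen-wide mean plus 3 SD, computed separately per campaign, cut at about 16% in these data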;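 further: inhibitors lower the luminescence because luciferase stays unfolded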
EBV LMP1 NFkB: Epstein-Barr LMP1 NF-kappaB reporter inhibition | hit rate 0.69% among 350,000 | AID 504558 | LMP1-induced NF-kappaB luciferase reporter cells, luminescence | inhibition, % at 12.5 µM; in the data active means inhibition above about 41%
TROY signal inh: TROY signaling inhibition. hit rate 0.98% among 360,000. inhibition, % at 10 µM. Q293 LMP1-TROYcd NF-kB luciferase reporter, 4 h;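 active means compounds whose plate-normalised and pattern-corrected inhibition of the luciferase reporter signal at the single screening dose is 50% or more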
LGR2 antag: blocks bursicon-induced cAMP signaling via Drosophila LGR2; HEK293 LGR2, CRE-luciferase, bursicon-stimulated, 4 h; hit rate 0.35% among 380,000; inhibition, % at 9.99 µM;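 active means drop in luminescence signal, shown as inhibition above about 50% in the replicate tests, limit read from the data, passing the limit was not always enough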;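 further: agonist challenge used bursicon conditioned medium at about half maximal strength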
TWEAK-Fn14 inh: blocks TWEAK-Fn14 interaction in a reporter cell assay | inhibition, % at 10 µM | TWEAK-stimulated Fn14 reporter cells, luciferase luminescence, 8 h | hit rate 2% among 360,000; in the data active means inhibition above about 50%
aDG glyco up: increases alpha dystroglycan glycosylation; Pro5-aDG cells, alpha-DG glycosylation AlphaScreen (IIH6); 0% Pro5, 100% B10-LARGE cell signal; activation, % at 10 µM; hit rate 0.22% among 360,000;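 active means activation of at least 8% versus controls, or a plate z-score of at least 8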;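 further: Pro5 are CHO cells carrying HIG-tagged alpha-DG that lacks glycosylation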
HSP90 confirm: confirmation of HSP90 inhibitors. rabbit reticulocyte lysate, luciferase refolding luminescence, 3 h. inhibition, % at 5.9 µM. hit rate 64% among 2,300. shares compounds with HSP90 refold inh; in the data active means inhibition above about 18%
FLuc counter: counter-screen for HSP90 inhibitors: inhibitors of firefly luciferase. purified native firefly luciferase, luminescence. shares compounds with HSP90 refold inh. hit rate 48% among 2,300. inhibition, % at 5.9 µM;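 active means inhibition above the mean inhibition of all tested sample wells plus 3 SD, cut at about 10% in these data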
Target sequence (P08659 whole entry, looked up): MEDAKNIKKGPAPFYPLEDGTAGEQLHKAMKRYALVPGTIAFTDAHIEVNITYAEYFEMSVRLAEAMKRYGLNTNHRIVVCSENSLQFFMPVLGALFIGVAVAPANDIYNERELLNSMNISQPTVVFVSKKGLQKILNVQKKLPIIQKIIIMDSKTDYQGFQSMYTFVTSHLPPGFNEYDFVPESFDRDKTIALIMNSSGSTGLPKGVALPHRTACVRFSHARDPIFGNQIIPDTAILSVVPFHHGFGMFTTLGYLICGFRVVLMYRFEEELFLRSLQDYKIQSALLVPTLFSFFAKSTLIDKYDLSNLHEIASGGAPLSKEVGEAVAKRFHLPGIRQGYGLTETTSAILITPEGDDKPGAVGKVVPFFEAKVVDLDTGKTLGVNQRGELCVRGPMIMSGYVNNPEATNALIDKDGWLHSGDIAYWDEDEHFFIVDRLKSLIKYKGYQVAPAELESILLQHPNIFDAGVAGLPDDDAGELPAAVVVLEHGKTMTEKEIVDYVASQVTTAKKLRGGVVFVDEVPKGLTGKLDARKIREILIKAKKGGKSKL
aDG conf: confirmation of alpha dystroglycan glycosylation activators; shares compounds with aDG glyco up; Pro5-aDG cells, alpha-DG glycosylation, IIH6 AlphaLISA; scaled to LARGE-overexpressing B10 cells as 100%; activation, % at 10 µM (by protocol); hit rate 17% among 600;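 active means activation of at least 7% in one or more replicates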;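 further: cells exposed to compound for two days before detection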
Hits are given with their value; ! = not confirmed by another sample.

How did c1ccc2c(c1)CC1(CCCC1)n1nnnc1-2 do in these assays?
HSP90 refold inh: 18; EBV LMP1 NFkB: inactive; TROY signal inh: inactive; TWEAK-Fn14 inh: inactive; aDG glyco up: inactive; HSP90 confirm: inactive; FLuc counter: inactive

Results for C/C=C/c1ccc(OCCCNC2CCCC2)c(OC)c1 ?
HSP90 refold inh: inactive; EBV LMP1 NFkB: inactive; TROY signal inh: inactive; TWEAK-Fn14 inh: inactive; aDG glyco up: 9.6; aDG conf: 12

What do the screens show for `Cc1ccn2c(NC3CCCCC3)c(-c3cccc(SC4CCCCC4)c3)nc2c1`?
EBV LMP1 NFkB: inactive; TROY signal inh: inactive; LGR2 antag: inactive; TWEAK-Fn14 inh: inactive; aDG glyco up: 5.7!; aDG conf: inactive

Results for CCCC(=O)Nc1ccc2c(c1)C(=O)N(C)C[C@H](OC)[C@H](C)CN(Cc1nccs1)[C@H](C)CO2 ?
LGR2 antag: inactive

What do the screens show for `O=C(NC12CC3CC(CC(C3)C1)C2)c1ccco1`?
HSP90 refold inh: inactive; EBV LMP1 NFkB: inactive; TROY signal inh: inactive; LGR2 antag: inactive; TWEAK-Fn14 inh: inactive; aDG glyco up: inactive

How did CC/C(=N\NC(=S)Nc1cc(C)ccc1C)c1ccc(OC(F)F)cc1 do in these assays?
HSP90 refold inh: inactive; EBV LMP1 NFkB: inactive; TROY signal inh: inactive; LGR2 antag: inactive; TWEAK-Fn14 inh: inactive; aDG glyco up: 5.7; aDG conf: inactive

What do the screens show for `Cc1ccc(C(=O)Oc2ccccc2N2CCOCC2)cc1`?
HSP90 refold inh: inactive; EBV LMP1 NFkB: inactive; TROY signal inh: inactive; LGR2 antag: inactive; TWEAK-Fn14 inh: inactive; aDG glyco up: inactive

Results for CC1(C(=O)Nc2ccc3c(c2)OCCO3)CSCC(=O)N1C1CC1 (configuration not stated) ?
LGR2 antag: inactive; aDG glyco up: 8.6; aDG conf: inactive

What do the screens show for `Clc1ccc(SCc2cc(N3CCOCC3)nc(-c3ccccn3)n2)cc1`?
HSP90 refold inh: inactive; EBV LMP1 NFkB: inconclusive; TROY signal inh: inactive; LGR2 antag: inactive; TWEAK-Fn14 inh: inactive; aDG glyco up: 8.5; aDG conf: 4.0

What do the screens show for `Cc1ccc(C(=O)NCCCNC(=O)c2ccco2)cc1`?
HSP90 refold inh: inactive; EBV LMP1 NFkB: inactive; TROY signal inh: inactive; LGR2 antag: inactive; TWEAK-Fn14 inh: inactive; aDG glyco up: inactive

What do the screens show for `CCCNC(=O)N1[C@@H]2CNC[C@H]1C2c1ccc(-c2ccc(C)cc2)cc1` (some centres not stated)?
LGR2 antag: inactive

What do the screens show for `CC(C)C#Cc1cnc2c(c1)C(=O)N([C@H](C)CO)C[C@@H](C)[C@H](CN(C)C(=O)C1CCC1)O2`?
LGR2 antag: inactive

What do the screens show for `CCCCN(CC)CCCNC(=O)c1cn(CC)c2ccc(S(=O)(=O)N3CCc4ccccc4C3)cc2c1=O`?
HSP90 refold inh: inactive; EBV LMP1 NFkB: inactive; TROY signal inh: inactive; LGR2 antag: 85; TWEAK-Fn14 inh: inactive; aDG glyco up: 8.5; aDG conf: inactive

How did CCOc1ccc(CCNC(=O)COC(=O)c2cc(OC)cc(OC)c2)cc1OCC do in these assays?
HSP90 refold inh: inactive; EBV LMP1 NFkB: inactive; TROY signal inh: inactive; LGR2 antag: inactive; TWEAK-Fn14 inh: inactive; aDG glyco up: 24; aDG conf: inactive

How did COCC(C)N=C1NN=C(c2cc(C)n(Cc3ccccc3Cl)c2C)CS1 (configuration not stated) do in these assays?
HSP90 refold inh: 34; EBV LMP1 NFkB: inactive; TROY signal inh: inactive; LGR2 antag: inactive; TWEAK-Fn14 inh: inactive; aDG glyco up: 5.6; HSP90 confirm: 65; FLuc counter: 55; aDG conf: inactive
